Data: ChEMBL document CHEMBL5308504, “Tm Shift (DSF) assay results for EUbOPEN Chemogenomics Library” (2023)

Experiments:
Conditions in all cases: Compound concentration 20.0 uM, Protein concentration 2.0 uM, Result type QC Liability
[1] = molecular target: Tyrosine-protein kinase ABL1 (Homo sapiens) (UniProt P00519)
[2] = molecular target: Cyclin-dependent kinase 2 (Homo sapiens) (UniProt P24941)
[3] = molecular target: Casein kinase I isoform delta (Homo sapiens) (UniProt P48730)
[4] = molecular target: Glycogen synthase kinase-3 beta (Homo sapiens) (UniProt P49841)
[5] = molecular target: Mitogen-activated protein kinase 1 (Homo sapiens) (UniProt P28482)
[6] = molecular target: T1, Aurora kinase A (Homo sapiens) (UniProt O14965)
T1 sequence (whole entry): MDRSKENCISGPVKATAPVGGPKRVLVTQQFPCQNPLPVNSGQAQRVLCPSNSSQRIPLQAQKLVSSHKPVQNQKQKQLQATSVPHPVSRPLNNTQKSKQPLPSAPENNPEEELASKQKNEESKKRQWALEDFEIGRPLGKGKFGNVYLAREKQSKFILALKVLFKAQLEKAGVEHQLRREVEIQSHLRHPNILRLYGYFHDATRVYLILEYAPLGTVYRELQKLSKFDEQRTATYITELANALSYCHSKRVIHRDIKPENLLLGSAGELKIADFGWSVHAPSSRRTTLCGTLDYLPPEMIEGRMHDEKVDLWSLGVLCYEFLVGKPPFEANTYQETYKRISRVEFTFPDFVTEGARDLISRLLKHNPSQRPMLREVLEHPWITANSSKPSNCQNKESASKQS

Chain of Casein kinase I isoform delta (Homo sapiens) (P48730 whole entry, looked up, canonical isoform): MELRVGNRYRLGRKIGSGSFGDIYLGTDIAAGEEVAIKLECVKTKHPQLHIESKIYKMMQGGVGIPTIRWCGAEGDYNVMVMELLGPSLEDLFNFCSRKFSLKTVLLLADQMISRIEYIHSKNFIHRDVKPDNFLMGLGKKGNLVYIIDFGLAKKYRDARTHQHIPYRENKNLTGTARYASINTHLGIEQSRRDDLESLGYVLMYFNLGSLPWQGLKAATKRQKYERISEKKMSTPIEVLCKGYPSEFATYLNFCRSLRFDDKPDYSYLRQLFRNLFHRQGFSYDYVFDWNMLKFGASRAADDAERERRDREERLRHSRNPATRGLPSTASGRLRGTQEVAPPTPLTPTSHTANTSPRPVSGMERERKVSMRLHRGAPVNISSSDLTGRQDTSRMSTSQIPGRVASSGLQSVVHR
Chain of Mitogen-activated protein kinase 1 (Homo sapiens) (P28482 whole entry): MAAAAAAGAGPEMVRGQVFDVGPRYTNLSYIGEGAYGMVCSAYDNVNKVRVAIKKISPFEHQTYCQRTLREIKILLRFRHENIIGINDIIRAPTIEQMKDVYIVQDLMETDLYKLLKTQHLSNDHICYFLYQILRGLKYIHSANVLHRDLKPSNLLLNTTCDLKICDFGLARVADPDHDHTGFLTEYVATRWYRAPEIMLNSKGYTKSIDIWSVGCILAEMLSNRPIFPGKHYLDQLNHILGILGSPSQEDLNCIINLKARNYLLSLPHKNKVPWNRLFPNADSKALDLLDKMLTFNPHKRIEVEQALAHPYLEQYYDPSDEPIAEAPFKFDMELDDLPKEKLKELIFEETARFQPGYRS
Chain of Glycogen synthase kinase-3 beta (Homo sapiens) (P49841 whole entry, looked up): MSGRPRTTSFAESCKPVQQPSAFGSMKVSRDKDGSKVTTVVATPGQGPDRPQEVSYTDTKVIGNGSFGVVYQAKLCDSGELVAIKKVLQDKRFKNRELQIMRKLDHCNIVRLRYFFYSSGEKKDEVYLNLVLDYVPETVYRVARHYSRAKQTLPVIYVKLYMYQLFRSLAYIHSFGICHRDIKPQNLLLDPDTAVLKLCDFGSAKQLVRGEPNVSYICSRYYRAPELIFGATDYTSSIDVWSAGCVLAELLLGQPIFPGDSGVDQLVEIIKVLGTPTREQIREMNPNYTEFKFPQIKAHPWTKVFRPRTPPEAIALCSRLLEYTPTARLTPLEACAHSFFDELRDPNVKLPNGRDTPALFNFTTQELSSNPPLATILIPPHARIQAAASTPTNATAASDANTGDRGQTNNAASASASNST
Chain of Tyrosine-protein kinase ABL1 (Homo sapiens) (P00519 whole entry): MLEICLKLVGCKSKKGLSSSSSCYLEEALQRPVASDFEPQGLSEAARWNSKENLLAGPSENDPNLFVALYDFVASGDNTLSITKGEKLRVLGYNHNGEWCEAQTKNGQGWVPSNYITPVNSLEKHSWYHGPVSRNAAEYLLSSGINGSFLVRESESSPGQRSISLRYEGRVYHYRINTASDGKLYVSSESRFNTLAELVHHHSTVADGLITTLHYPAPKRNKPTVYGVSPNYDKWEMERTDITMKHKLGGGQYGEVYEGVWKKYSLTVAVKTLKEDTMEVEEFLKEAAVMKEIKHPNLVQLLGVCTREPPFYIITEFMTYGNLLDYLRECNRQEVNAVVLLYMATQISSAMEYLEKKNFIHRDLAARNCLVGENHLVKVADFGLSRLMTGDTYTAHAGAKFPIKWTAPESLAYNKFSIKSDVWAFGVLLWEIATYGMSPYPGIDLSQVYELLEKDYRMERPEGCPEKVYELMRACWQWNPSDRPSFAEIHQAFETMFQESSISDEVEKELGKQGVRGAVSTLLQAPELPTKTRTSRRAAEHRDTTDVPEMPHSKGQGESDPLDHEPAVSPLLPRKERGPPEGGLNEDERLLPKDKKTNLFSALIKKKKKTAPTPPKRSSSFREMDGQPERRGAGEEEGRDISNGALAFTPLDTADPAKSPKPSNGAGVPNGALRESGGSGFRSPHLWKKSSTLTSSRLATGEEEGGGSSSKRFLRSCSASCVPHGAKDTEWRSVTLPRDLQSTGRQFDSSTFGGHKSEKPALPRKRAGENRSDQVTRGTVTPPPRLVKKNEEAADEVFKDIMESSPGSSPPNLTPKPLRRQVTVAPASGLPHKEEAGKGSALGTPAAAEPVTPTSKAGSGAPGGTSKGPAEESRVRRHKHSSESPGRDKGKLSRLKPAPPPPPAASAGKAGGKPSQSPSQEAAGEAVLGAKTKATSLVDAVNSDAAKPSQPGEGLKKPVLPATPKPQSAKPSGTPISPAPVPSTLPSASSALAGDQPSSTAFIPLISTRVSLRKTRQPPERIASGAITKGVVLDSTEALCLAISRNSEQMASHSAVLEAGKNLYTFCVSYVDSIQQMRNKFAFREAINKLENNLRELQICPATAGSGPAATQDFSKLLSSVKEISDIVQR

| Compound | ΔTm [1] [°C] | ΔTm [2] [°C] | ΔTm [3] [°C] | ΔTm [4] [°C] | ΔTm [5] [°C] | ΔTm [6] [°C] |
| --- | --- | --- | --- | --- | --- | --- |
| Cc1cccc(CC(=O)N2CCc3c2ccc(-c2cn(C)c4ncnc(N)c24)c3F)n1 | 2.48 | 0.14 | 0.49 | -0.92 | 0.15 | 0.37 |
| COc1ccc2c(O[C@@H]3C[C@H]4C(=O)N[C@]5(C(=O)NS(=O)(=O)C6(C)CC6)CC5/C=C\CCCCC[C@H](NC(=O)c5ccn(C)n5)C(=O)N4C3)cc(OC(C)C)nc2c1C (some centres undefined) | -0.32 | -0.49 | -1.66 | -4.13 | -0.6 | -0.12 |
| Cc1nc2cccnc2n2c(-c3cc([C@@]4(O)CCCOC4)ccc3Cl)nnc12 | -0.53 | 0.88 | 0.26 | -0.63 | 0 | -0.06 |
| COc1cc(C(N)=O)ccc1Nc1ncc2c(n1)N(CCC(C)C)[C@H](C)C(=O)N2C | 1.42 | -0.37 | 0.51 | 0.01 | -6.61 | -0.69 |
| CSc1ccc(C(=O)/C=C/c2cc(C)c(OC(C)(C)C(=O)O)c(C)c2)cc1 | 1.1 | 0.59 | 0.61 | 0.69 | 0.07 | 4.96 |
| Cc1cc(OCCC(C)(C)O)cc(C)c1-c1ccc(F)c2c1CC[C@H]2Oc1ccc2c(c1)OC[C@H]2CC(=O)O | -2.63 | -3.73 | -1.62 | -4.17 | -8.53 | -3.22 |
| CCN1C(=O)/C(=C(\NC2CCN(C)CC2)c2ccc3c(c2)OCO3)c2cc(C(C)=O)ccc21 | 0.4 | 0.54 | 1.8 | 0.62 | 0.05 | 0.02 |
| CN1C(=O)c2ccccc2N(C)c2nc(Nc3cnn(C4CCNCC4)c3)ncc21 | 9.76 | 1.04 | 0.9 | 0.14 | 0.53 | 16.4 |
| CN(C)C(=O)Cn1cc(-c2nc(C3(c4ccc(-c5cnc(N)nc5)cc4)CC3)no2)cn1 | 0.7 | 0.53 | 0.13 | -0.37 | 0.16 | 1.51 |
| Nc1ncnc2c1c(COc1cccc(Cl)c1)nn2C1CCOCC1 | 1.95 | 0.26 | 3.79 | 0.11 | 0.21 | -4.79 |
| Cc1nn(-c2ccccc2)c(Nc2ccccc2C(=O)O)c1-c1cc2nccnc2c(F)c1F | -0.68 | 0.56 | 0.22 | 1 | 0.47 | 0.69 |
| CCOC(=O)Nc1ccc2c(c1)N(C(=O)CN(CC)CC)c1ccccc1CC2 | 0.17 | 0.57 | 0.58 | -0.12 | 0.19 | -1.06 |
| COC1(C#Cc2ccc(Cl)c(-c3ncc4c(n3)-c3sc(NC(C)=O)nc3CC4)c2)CCN(C)CC1 | 0.87 | -0.1 | 1.14 | -0.95 | 0.03 | 0 |
| CC(C)(O)[C@H]1CC[C@H](Nc2ccc3ncc(-c4cccc(C(F)(F)F)c4)n3n2)CC1 | 0.38 | 1.53 | 3.57 | 2.41 | 0.62 | 0.74 |
| Cc1nccc(COC(=O)N2C[C@@H]3[C@@H](CNC(=O)c4ccc5[nH]nnc5c4)[C@@H]3C2)n1 | -0.16 | 0.19 | 0.34 | 0.22 | 0.26 | -0.07 |
| C[C@]12CC[C@@H]3c4ccc(O)cc4CC[C@H]3[C@@H]1C[C@H]1OC(=O)C[C@]12O | -0.2 | 0.7 | 0.32 | 0.78 | 0.29 | 0.5 |
| O=C(O)c1ccc(CN2C[C@@H]3C[C@H]2CN3Cc2ccc(Oc3ccc(-c4ncco4)cc3)cc2)cc1 | 0.42 | 0.83 | 0.25 | -0.14 | 0.14 | -0.18 |
| Cc1c(N2CCNCC2)nc2ccc(Br)cc2c1C(=O)NC[C@H](CCC(=O)O)c1ccccc1Cl | 0.01 | 0.4 | 0.62 | 0.03 | 0.18 | 0.41 |
| CNC(=O)c1c[nH]c2ccc(Nc3nccc(-c4ccccn4)n3)cc12 | 2 | 1.28 | 0.6 | 2.67 | 0.16 | 1.47 |
| CN(C)C/C=C/C(=O)Nc1cc2c(Nc3ccc(F)c(Cl)c3)ncnc2cc1OC[C@@H]1CCCO1 | 6.89 | -0.1 | 1.15 | 2.63 | -1.79 | 1.39 |
| CCn1c(=O)c2c(C)c(C(=O)N3CCC(O)CC3)sc2n(CCC(F)(F)F)c1=O | 0.35 | 0.49 | 0.3 | -0.42 | 0.14 | 0.03 |
| Cc1ccc2c(NS(=O)(=O)c3ccccc3Cl)cccc2c1Oc1ncccc1-c1ccnc(N[C@H]2CCCNC2)n1 | 1.79 | 0.86 | 0.45 | -0.76 | -1.3 | 1.28 |
| CN[C@@H](C)C(=O)N[C@H](C(=O)N1CCC[C@H]1C(=O)N[C@H]1c2ccccc2C[C@H]1OCC#CC#CCO[C@@H]1Cc2ccccc2[C@@H]1NC(=O)[C@@H]1CCCN1C(=O)[C@@H](NC(=O)[C@H](C)NC)C1CCCCC1)C1CCCCC1 | 0.18 | -0.48 | 0.49 | -1.17 | 0.11 | -1.88 |
| CN(C)C(=O)Cn1cc(-c2nc([C@@](C)(c3ccc(-c4cnc(N)nc4)cc3)C3CC3)no2)cn1 | 1.32 | 0.32 | 0.5 | -0.36 | 0.32 | 2.6 |
